Activity calls are given as the source filed them. The calls were made as follows: active = hit-call score of the fitted dose curve at least 0.9, where 1 is the maximum; inactive = score below 0.9.

Drawing on PubChem BioAssay (EPA / NIEHS), this text covers outcome and AC50 for 20 compounds.

A short description of assay [1]: ATG_CRE_CIS: Attagene CIS-FACTORIAL HepG2 Assay for human cAMP Responsive Element (CRE) binding protein 3 (AID 2282926). The conditions noted are these: HepG2 CRE cis-reporter, Attagene multiplexed mRNA; actives raise or lower the signal. In short, it runs like this:
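Assay format: transient reporter transfection of HepG2, 24 h treatment, total RNA isolation with DNase I step. Reporter abundance read by fluorescence after PCR and capillary separation; DMSO-normalised gain or loss fitting.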

The target in assay [2] is CCAAT/enhancer-binding protein beta (Homo sapiens) (UniProt P17676). The assay can be described thus: ATG_C_EBP_CIS: Attagene CIS-FACTORIAL HepG2 Assay for human CCAAT/Enhancer Binding Protein (C/EBP) beta (AID 2282927). The conditions noted are these: HepG2 Attagene cis-factorial transcription factor reporter; actives raise or lower the signal. In short, it runs like this:
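HepG2, transient MRTU transfection, 24 h treatment. RT-PCR plus CE fluorescence; DMSO negative control, bidirectional fit.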

The nature of assay [3]: ATG_CMV_CIS: Attagene CIS-FACTORIAL HepG2 Assay for human CMV (Internal Marker) (AID 2282928).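 Also: endpoint acts as a background internal control marker rather than a target.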 The following applies: HepG2 CMV promoter reporter, transcription factor profiling; actives raise or lower the signal. In short, it runs like this: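 24 h chemical treatment, HepG2 with transient multi-reporter transfection; RNA → oligo(dT) RT → PCR → 6-FAM extension → HpaI digest → CE fluorescence. Bidirectional fit, DMSO negative control.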

The nature of assay [4]: ATG_DR4_LXR_CIS: Attagene CIS-FACTORIAL HepG2 Assay for human Liver X Receptor (LXR), DR4 submotif (AID 2282929). The conditions noted are these: HepG2 Attagene DR4 cis-reporter, mRNA transcription; actives raise or lower the signal. An outline of the steps: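 HepG2 cells transiently transfected with cis-promoter-driven multiplexed reporter units (DR4 element) were dosed for 24 h. Reporter mRNA was quantified by RT-PCR, fluorescent primer extension, HpaI digestion and capillary electrophoresis; bidirectional fitting versus DMSO baseline.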

In assay [5] the target is Aryl hydrocarbon receptor (Homo sapiens) (UniProt P35869). Briefly: ATG_Ahr_CIS: Attagene CIS-FACTORIAL HepG2 Assay for human Aryl Hydrocarbon Receptor (Ahr) (AID 2282930). The conditions noted are these: HepG2 AhR cis-factorial reporter transcription; actives raise or lower the signal. In short, it runs like this:
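Endogenous factor activity is tracked through cis-promoter reporter units transfected into HepG2 cells. Transcript levels at 24 h are read by fluorescent RT-PCR and capillary electrophoresis, with activity in either direction scored relative to DMSO.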

A short description of assay [6]: ATG_AP_1_CIS: Attagene CIS-FACTORIAL HepG2 Assay for human Activator Protein 1 (AP-1) (AID 2282931). The conditions noted are these: HepG2 Attagene cis-factorial AP-1 reporter mRNA; actives raise or lower the signal. An outline of the steps:
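HepG2 cells transiently transfected with cis-element-driven multiplex reporter units; 24 h compound exposure. Reporter mRNA quantified by RT-PCR, FAM-labelled fragments resolved by capillary electrophoresis; bidirectional fit versus DMSO baseline.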

A short description of assay [7]: ATG_AP_2_CIS: Attagene CIS-FACTORIAL HepG2 Assay for human Activator Protein 2 (AP-2) (AID 2282932). The following applies: HepG2 AP-2 cis-reporter, Attagene transcription factor profiling; actives raise or lower the signal. In short, it runs like this:
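Liver-derived HepG2 line, cis-reporter system measuring endogenous factors; 24 h dosing; reporter mRNA detected by fluorescent RT-PCR and capillary electrophoresis.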

The nature of assay [8]: ATG_BRE_CIS: Attagene CIS-FACTORIAL HepG2 Assay for human Bone Morphogenetic Protein (BMP) Response Element (BRE) (AID 2282933). The conditions noted are these: HepG2 BMP response element reporter, Attagene transcription factor profiling; actives raise or lower the signal. An outline of the steps: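 Transient MRTU transfection of human HepG2 liver cells; 24 h compound treatment; total RNA isolated, reverse-transcribed, PCR-amplified, 6-FAM labelled, HpaI-cut, capillary electrophoresis. DMSO = negative control/baseline, bidirectional fit.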

Assay [9] has as its target Retinoic acid receptor alpha (Homo sapiens) (UniProt P10276). The assay can be described thus: ATG_DR5_RAR_CIS: Attagene CIS-FACTORIAL HepG2 Assay for human Retinoic Acid Receptor Alpha (RARE), DR5 submotif (AID 2282934).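 As to AC50: reporter responds to endogenous RAR alpha beta and gamma in HepG2 not RARA alone.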 The conditions noted are these: HepG2 Attagene cis-factorial RARE DR5 reporter, mRNA; actives raise or lower the signal. In short, it runs like this: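 After 24 h of chemical exposure, transiently transfected HepG2 cells were lysed for total RNA; the DR5-regulated reporter transcript was quantified via RT-PCR and capillary electrophoresis, with activity fitted bidirectionally against DMSO.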

The target of assay [10] is Transcription factor E2F1 (Homo sapiens) (UniProt Q01094). Briefly: ATG_E2F_CIS: Attagene CIS-FACTORIAL HepG2 Assay for human E2F Transcription Factor 1 (AID 2282935). The following applies: HepG2 Attagene cis-reporter, E2F reporter RNA transcripts; actives raise or lower the signal. In short, it runs like this: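 Liver-derived HepG2 cells expressing transfected promoter-driven reporter units received test chemical for 24 hours. Signal gains or losses were fitted bidirectionally against DMSO.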
Transcription factor E2F1 (Homo sapiens), sequence (Q01094 whole entry, looked up): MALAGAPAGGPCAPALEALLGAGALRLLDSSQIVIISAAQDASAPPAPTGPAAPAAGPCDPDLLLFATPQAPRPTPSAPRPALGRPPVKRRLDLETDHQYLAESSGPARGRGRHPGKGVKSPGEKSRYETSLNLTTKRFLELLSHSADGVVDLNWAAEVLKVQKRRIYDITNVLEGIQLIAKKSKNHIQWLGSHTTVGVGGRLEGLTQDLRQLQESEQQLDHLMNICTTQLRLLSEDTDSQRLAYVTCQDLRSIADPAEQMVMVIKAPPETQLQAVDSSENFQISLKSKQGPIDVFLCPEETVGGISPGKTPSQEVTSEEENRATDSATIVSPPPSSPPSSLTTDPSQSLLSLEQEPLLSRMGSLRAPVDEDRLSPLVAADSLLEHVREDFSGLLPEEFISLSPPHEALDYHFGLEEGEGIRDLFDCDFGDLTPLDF

Aryl hydrocarbon receptor (Homo sapiens), sequence (P35869 whole entry, looked up): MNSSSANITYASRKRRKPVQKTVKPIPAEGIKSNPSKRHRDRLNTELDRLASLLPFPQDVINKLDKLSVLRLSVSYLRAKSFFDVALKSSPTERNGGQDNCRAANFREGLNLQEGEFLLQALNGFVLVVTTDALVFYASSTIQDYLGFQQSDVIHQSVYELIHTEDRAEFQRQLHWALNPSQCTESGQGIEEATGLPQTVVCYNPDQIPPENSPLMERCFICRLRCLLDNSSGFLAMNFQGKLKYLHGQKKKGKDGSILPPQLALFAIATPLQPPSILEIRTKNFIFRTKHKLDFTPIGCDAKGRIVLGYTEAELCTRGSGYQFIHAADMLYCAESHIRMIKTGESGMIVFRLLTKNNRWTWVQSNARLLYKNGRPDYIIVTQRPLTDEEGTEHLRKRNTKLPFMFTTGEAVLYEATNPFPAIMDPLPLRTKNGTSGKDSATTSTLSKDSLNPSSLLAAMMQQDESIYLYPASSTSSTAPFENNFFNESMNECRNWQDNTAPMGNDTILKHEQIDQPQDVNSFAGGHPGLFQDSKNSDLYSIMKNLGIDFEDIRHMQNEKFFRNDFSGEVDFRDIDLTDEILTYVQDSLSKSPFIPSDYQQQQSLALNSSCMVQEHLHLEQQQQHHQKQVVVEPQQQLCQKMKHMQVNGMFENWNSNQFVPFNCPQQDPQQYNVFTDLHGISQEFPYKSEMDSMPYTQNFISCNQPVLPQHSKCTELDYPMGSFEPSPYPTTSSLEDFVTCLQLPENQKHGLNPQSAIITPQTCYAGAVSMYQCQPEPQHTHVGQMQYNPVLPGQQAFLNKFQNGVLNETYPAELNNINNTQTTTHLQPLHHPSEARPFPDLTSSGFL
CCAAT/enhancer-binding protein beta (Homo sapiens), sequence (P17676 whole entry, looked up): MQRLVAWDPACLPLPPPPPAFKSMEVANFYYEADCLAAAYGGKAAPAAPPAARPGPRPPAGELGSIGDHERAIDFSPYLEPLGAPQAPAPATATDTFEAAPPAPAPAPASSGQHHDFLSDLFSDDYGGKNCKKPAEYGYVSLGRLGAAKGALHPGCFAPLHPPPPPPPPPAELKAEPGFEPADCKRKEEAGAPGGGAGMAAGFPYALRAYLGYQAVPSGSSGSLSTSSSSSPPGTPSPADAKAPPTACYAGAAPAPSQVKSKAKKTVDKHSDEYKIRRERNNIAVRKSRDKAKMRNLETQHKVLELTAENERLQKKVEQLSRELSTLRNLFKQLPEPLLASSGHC
Retinoic acid receptor alpha (Homo sapiens), sequence (P10276 whole entry, looked up): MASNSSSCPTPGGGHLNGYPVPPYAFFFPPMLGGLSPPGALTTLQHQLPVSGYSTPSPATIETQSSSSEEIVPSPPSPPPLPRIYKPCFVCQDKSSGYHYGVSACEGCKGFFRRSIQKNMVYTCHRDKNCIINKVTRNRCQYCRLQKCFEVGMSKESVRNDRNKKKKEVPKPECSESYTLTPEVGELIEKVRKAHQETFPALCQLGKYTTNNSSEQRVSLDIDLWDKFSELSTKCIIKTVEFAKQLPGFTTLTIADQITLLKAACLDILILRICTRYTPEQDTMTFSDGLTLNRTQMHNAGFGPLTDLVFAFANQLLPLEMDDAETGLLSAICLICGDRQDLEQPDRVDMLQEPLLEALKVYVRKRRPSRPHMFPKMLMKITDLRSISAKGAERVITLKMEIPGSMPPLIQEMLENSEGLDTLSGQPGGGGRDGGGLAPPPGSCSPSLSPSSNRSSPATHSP

As usually defined, the AC50 is the concentration giving half of the maximal activity seen. Regarding `CCCN(C1CCN(C(=O)C2CCNCC2)CC1)[C@@H]1CCc2ccc(OC)cc2C1`, the outcome in [1], in assay [2], in assay [3], in assay [6], in assay [9] and in assay [10] was inactive. The half-maximal activity concentration (AC50) in [4] is 68.6 µM (active); in assay [5], 32.9 µM (active); in assay [7] it was 82.6 µM (active); in [8] it was 53.3 µM (active).
For `CC(C)(O)c1coc(S(=O)(=O)NC(=O)Nc2c3c(cc4c2CCC4)CCC3)c1`, the outcome in assay [1], in assay [2], in assay [3], in assay [4], in assay [5] and in [6] was inactive. The outcome in [7], in assay [8], in assay [9] and in assay [10] was inactive.
Turning to `COc1ccc(/C=C/S(=O)(=O)NC(=O)c2ccc(C)cc2Cl)cc1`, the compound was called inactive in assay [1], in assay [2], in assay [3], in assay [4], in assay [5] and in assay [6]. In addition, the compound was classed as inactive in [7], in assay [8], in [9] and in assay [10].
For the compound `CCOC(=O)CC(CC(=O)OCC)(OC(C)=O)C(=O)OCC`, the outcome in assay [1], in assay [2], in [3], in [4], in assay [5] and in [6] was inactive. The result in assay [7], in assay [8], in assay [9] and in assay [10] was inactive.
For the compound `COC(=O)CC(=O)OC`, the outcome in assay [1], in [2], in assay [3], in assay [4], in [5] and in assay [6] was inactive. The call in [7], in assay [8] and in assay [10] was inactive.
Consider `CC(C)=CCCC(C)=CC=O`, for which the AC50 in assay [1] was 162 µM (active); in assay [4] it was 183 µM (active); in [5], 78.9 µM (active); in assay [6], 137 µM (active); in assay [8] it was 139 µM (active). For the same compound, the result in assay [2], in assay [3], in assay [7], in [9] and in assay [10] was inactive.
For `CCCCCCCCCCCCCCCO`, the compound was classed as inactive in [1], in assay [2], in assay [5], in assay [6], in assay [7] and in assay [8]. The call in assay [9] and in assay [10] was inactive. For the same compound, the AC50 in assay [3] was 56.6 µM (active); in assay [4], 57.7 µM (active).
`CC(C)=CCC/C(C)=C/CO`: the compound was classed as inactive in assay [1], in [2], in assay [3], in [4], in assay [5] and in assay [6]. The call in [7], in assay [8] and in [10] was inactive.
Regarding `CN(C)c1ccc(N=NS(=O)(=O)O)cc1`, the call in assay [1], in [2], in assay [3], in assay [4], in [7] and in assay [8] was inactive. For the same compound, the compound was classed as inactive in assay [9] and in assay [10]. Besides, the AC50 is 7.46 µM (active) in [5] and 43.8 µM (active) in assay [6].
In the case of `CCOc1cccc(-n2cc(C(=O)N3CCN(c4cc(C(=O)O)c5ccccc5c4)CC3)nc2-c2ccc(C)cc2)c1`, the compound was called inactive in [1], in [2], in [3], in assay [5], in assay [7] and in assay [10]. Further, the AC50 is 25.1 µM (active) in assay [4], 18.4 µM (active) in [6], 54.7 µM (active) in assay [8] and 26 µM (active) in assay [9].
With `O=P(OC(CCl)CCl)(OC(CCl)CCl)OC(CCl)CCl`, the AC50 in [1] was 72.3 µM (active); in assay [3], 100 µM (active); in [8] it was 70.4 µM (active). Moreover, the result in assay [2], in assay [4], in assay [5], in [6], in assay [7] and in [9] was inactive. Also, the call in assay [10] was inactive.
Consider `O=C(O)CC(O)C(=O)O` (configuration not stated), for which the compound was called inactive in [1], in assay [2], in assay [3], in assay [4], in assay [5] and in assay [6]. Further, the call in assay [7], in assay [8], in assay [9] and in assay [10] was inactive.
Regarding `CCCC(=O)OCC`, the call in assay [1], in assay [2], in assay [3], in assay [4], in [5] and in assay [6] was inactive. Besides, the call in [7], in [8], in assay [9] and in [10] was inactive.
Take `O=C1OC(=O)C2C3C=CC(C3)C12` (configuration not stated): the compound was classed as inactive in assay [1], in assay [2], in assay [3], in assay [4], in [5] and in assay [6]. The call in [7], in [8], in assay [9] and in assay [10] was inactive.
`O=C(CCCCCCCCc1cccnc1)N1CCC(C=C(c2ccccc2)c2ccccc2)CC1`: the AC50 in [1] was 14.5 µM (active); in assay [2], 9.03 µM (active); in [3] it was 14 µM (active); in assay [4], 14.4 µM (active); in [5], 0.874 µM (active); in assay [6], 9.05 µM (active). Further, the results for the AC50 in [7], in [8] and in assay [9] were 56.3 µM (active), 3.07 µM (active) and 1.66 µM (active), respectively. For the same compound, the call in assay [10] was inactive.
As for `O=c1n(CC2CO2)c(=O)n(CC2CO2)c(=O)n1CC1CO1` (configuration not stated), the results for the AC50 in [1], in assay [2] and in assay [6] were 44.5 µM (active), 75.7 µM (active) and 4.4 µM (active), respectively. In addition, the outcome in assay [3], in assay [4], in [5], in [7], in [8] and in assay [10] was inactive.
Turning to `COCCOc1cc2cc(C(=O)NC3CCN(C(C)C)CC3)n(CC(=O)Nc3ccc(Cl)cn3)c2cn1`, the AC50 was 100 µM (active) in assay [1], 71.6 µM (active) in [4], 6.53 µM (active) in assay [5] and 50.4 µM (active) in assay [9]. Moreover, the result in assay [2], in assay [3], in assay [6], in [7], in [8] and in assay [10] was inactive.
As for `Nc1nc2ncc(CNc3ccc(C(=O)N[C@@H](CCC(=O)O)C(=O)O)cc3)nc2c(=O)[nH]1`, the compound was classed as inactive in assay [1], in assay [2], in assay [3], in assay [4], in assay [5] and in assay [6]. For the same compound, the compound was classed as inactive in [7], in assay [8], in assay [9] and in assay [10].
Turning to `CCCCCCCCO`, the outcome in assay [1], in assay [2], in [3], in assay [4], in assay [5] and in assay [6] was inactive. The compound was classed as inactive in assay [7], in [8] and in assay [10]. The AC50 in assay [9] is 25.3 µM (active).
`Cc1ccc(N)cc1O`: the compound was called inactive in [1], in assay [2], in assay [3], in assay [4], in [6] and in assay [7]. The outcome in assay [8], in [9] and in assay [10] was inactive. Further, in [5], the AC50 was 2.56 µM (active).
